The text below walks through data of the antibiotic and cytotoxicity screens of Wong et al. (2023).

Each structure is given as a SMILES string. Screen size: about 39,000 compounds; about 3,300 (8.5%) were called active. The sample as a whole holds a higher share of actives than the screen did.

The subject of this assay is HepG2. Briefly: cytotoxicity call (relative viability < 0.9). Particulars: 10 µM.
With `CC(C)NC(=O)N(C)C[C@@H]1OCCCC[C@H](C)Oc2ccc(NS(C)(=O)=O)cc2C(=O)N([C@@H](C)CO)C[C@@H]1C`, the cytotoxicity call is “inactive”.
For the compound `C[C@H]1CCCCO[C@H](CN(C)Cc2ccc(C(F)(F)F)cc2)[C@@H](C)CN([C@@H](C)CO)C(=O)c2cc(NS(=O)(=O)c3ccc(F)cc3)ccc2O1`, the cytotoxicity call is “inactive”.
Next, `C[C@H]1CN([C@@H](C)CO)C(=O)c2cccc(NS(=O)(=O)c3ccccc3)c2O[C@H]1CN(C)Cc1ccc(Oc2ccccc2)cc1`: “inactive”; `Cc1noc(C)c1NC(=O)Nc1ccc2c(c1)C(=O)N([C@H](C)CO)C[C@H](C)[C@H](CN(C)Cc1ccc(C(=O)O)cc1)OCCCC[C@@H](C)O2`: “inactive”.
For `COc1ccc(C#Cc2cnc3c(c2)C(=O)N([C@@H](C)CO)C[C@H](C)[C@@H](CN(C)C(=O)CN(C)C)O3)cc1`, the cytotoxicity call was “inactive”.
Turning to `C[C@@H]1CN([C@H](C)CO)C(=O)c2cc(NC(=O)Nc3ccc(C(F)(F)F)cc3)ccc2O[C@@H]1CN(C)C(=O)NC1CCCCC1`, the cytotoxicity call was “active”.
On to `CC(C)CC#Cc1ccc2c(c1)O[C@@H](CN(C)C(=O)C1CCOCC1)[C@H](C)CN([C@@H](C)CO)S2(=O)=O`, for which the cytotoxicity call is “inactive”.
In the case of `COc1ccc(S(=O)(=O)N(C)C[C@@H]2Oc3c(NC(=O)c4cc(C)nn4C)cccc3C(=O)N([C@H](C)CO)C[C@H]2C)cc1`, the cytotoxicity call is “inactive”.
The same measure for `C[C@@H]1CN([C@H](C)CO)C(=O)Cc2cc(NC(=O)C3CCCCC3)ccc2O[C@H]1CN(C)Cc1ccc(-c2ccccc2)cc1`: “inactive”; for `C[C@@H]1CN([C@H](C)CO)C(=O)c2cc(NS(=O)(=O)c3ccccc3)ccc2O[C@H]1CN(C)Cc1ccc(Oc2ccccc2)cc1`: “inactive”; for `O=C(C[C@H]1CC[C@@H]2[C@H](COC[C@H](O)CN2S(=O)(=O)c2ccc(F)cc2)O1)N[C@H]1CCN(Cc2ccccc2)C1`: “inactive”.
With `COC1CC(OC2C(C)=CCC3CC(CC4(CCC(C)C(C5CCCCC5)O4)O3)OC(=O)C3C=C(C)C(=NO)C4OCC(=CC=CC2C)C34O)OC(C)C1O` (stereo unspecified), the cytotoxicity call is “active”.
As for `C[C@@H]1CN([C@H](C)CO)C(=O)Cc2cc(NC(=O)Cc3ccccc3)ccc2O[C@@H]1CN(C)Cc1ccc(Oc2ccccc2)cc1`, the cytotoxicity call is “active”.
As to `COc1ccc(NC(=O)Nc2ccc3c(c2)[C@@H]2C[C@H](CC(=O)N4CCN(C)CC4)O[C@H](CO)[C@@H]2O3)cc1`, the cytotoxicity call was “inactive”.
Turning to `C[C@H](CO)N1C[C@H](C)[C@@H](CN(C)Cc2ccc(Oc3ccccc3)cc2)Oc2c(NC(=O)Nc3ccccc3)cccc2C1=O`, the cytotoxicity call was “inactive”.
As for `C[C@H]1CN([C@@H](C)CO)C(=O)CCCn2cc(nn2)CO[C@H]1CN(C)Cc1ccc2c(c1)OCCN2C`, the cytotoxicity call was “inactive”.
Turning to `C[C@@H]1CN([C@@H](C)CO)C(=O)c2cc(NS(=O)(=O)c3ccc(Cl)cc3)ccc2O[C@@H](C)CCCCO[C@@H]1CN(C)Cc1ccc2c(c1)OCO2`, the cytotoxicity call is “inactive”.
Next, `Cc1ccc(S(=O)(=O)N(C)C[C@@H]2Oc3ccc(NS(C)(=O)=O)cc3C(=O)N([C@@H](C)CO)C[C@H]2C)cc1`: “inactive”; `C[C@@H]1CN([C@H](C)CO)C(=O)c2cccc(NC(=O)C3CCCCC3)c2O[C@@H]1CN(C)S(=O)(=O)c1cn(C)cn1`: “inactive”.
Turning to `C[C@@H]1CN([C@@H](C)CO)C(=O)CCCn2cc(nn2)CO[C@@H]1CN(C)C(=O)C1CC1`, the cytotoxicity call was “inactive”.
Next, `C[C@@H]1CN([C@@H](C)CO)C(=O)c2cc(NC(=O)C3CCCCC3)ccc2O[C@@H](C)CCCCO[C@@H]1CN(C)Cc1ccc(C(F)(F)F)cc1`: “inactive”; `C[C@@H]1CN([C@@H](C)CO)C(=O)c2cc(NC(=O)Cc3ccccc3)ccc2O[C@@H]1CN(C)Cc1ccc(C(=O)Nc2ccccc2N)cc1`: “inactive”.
With `C[C@H]1CCCCO[C@H](CN(C)C(=O)Nc2ccc(C(F)(F)F)cc2)[C@@H](C)CN([C@@H](C)CO)C(=O)c2cc(NC(=O)CCC(F)(F)F)ccc2O1`, the cytotoxicity call was “active”.
For `CCS(=O)(=O)Nc1ccc2c(c1)C(=O)N(C)[C@@H]1CC[C@H](CC(=O)NCc3ccc(OC)cc3)O[C@@H]1CO2`, the cytotoxicity call is “inactive”.
The same measure for `CSCCC(NC(=O)C(Cc1c[nH]c2ccccc12)NC(=O)CCNC(=O)OC(C)(C)C)C(=O)NC(CC(=O)O)C(=O)NC(Cc1ccccc1)C(N)=O` (stereo unspecified): “inactive”.
As to `O=C(N[C@@H]1C=C[C@H](CC(=O)N2CCOCC2)O[C@@H]1CO)c1ccccn1`, the cytotoxicity call was “inactive”.
The same measure for `COc1ccc(NC(=O)N(C)C[C@H]2Oc3ccc(NC(=O)CCCCCC(=O)Nc4ccccc4N)cc3C(=O)N([C@@H](C)CO)C[C@H]2C)cc1`: “inactive”; for `COc1ccc2c(c1)OCC(=Cc1ccc(OC)c(O)c1)C2=O`: “active”; for `COc1ccc(NC(=O)Nc2ccc3c(c2)CC(=O)N([C@@H](C)CO)C[C@H](C)[C@@H](CN(C)C(=O)Nc2cccc4ccccc24)O3)cc1`: “inactive”.
As to `C[C@H](CO)N1C[C@H](C)[C@H](CN(C)Cc2ccc(Oc3ccccc3)cc2)Oc2ccc(NC(=O)Nc3ccc4c(c3)OCO4)cc2CC1=O`, the cytotoxicity call was “active”.
As to `C[C@@H]1C[C@H]1C(=O)O`, the cytotoxicity call is “inactive”.
The same measure for `Cc1ccc(S(=O)(=O)N(C)C[C@H]2OCCCC[C@H](C)Oc3ccc(NS(=O)(=O)c4ccc(F)cc4)cc3C(=O)N([C@H](C)CO)C[C@H]2C)cc1`: “inactive”; for `CCCCC(CC)CN1CN(CC(CC)CCCC)CC(C)(N)C1` (stereo unspecified): “active”; for `COc1cccc(NC(=O)N[C@@H]2CC[C@H](CC(=O)N3CCOCC3)O[C@H]2CO)c1`: “inactive”.
As for `CCC(C)C1OC2(C=CC1C)CC1CC(CC=C(C)C(OC3CC(OC)C(OC4CC(OC)C(O)C(C)O4)C(C)O3)C(C)C=CC=C3COC4C(OC)C(C)=CC(C(=O)O1)C34O)O2` (stereo unspecified), the cytotoxicity call was “active”.
Next, `CNCc1nc(C)no1`: “inactive”; `Cc1ccc(-c2ccc3c(c2)O[C@H](CN(C)C(=O)NC(C)C)[C@H](C)CN([C@@H](C)CO)S3(=O)=O)cc1`: “inactive”; `COCC(=O)Nc1ccc2c(c1)OC[C@@H](C)N(C(=O)Cc1ccccn1)C[C@H](C)[C@@H](OC)CN(C)C2=O`: “inactive”.
On to `C[C@H]1CN([C@@H](C)CO)C(=O)Cc2cc(NC(=O)c3ccncc3)ccc2O[C@@H]1CN(C)S(=O)(=O)c1cccs1`, for which the cytotoxicity call is “inactive”.
In the case of `C[C@@H]1CCCCO[C@H](CN(C)S(=O)(=O)c2ccc(Cl)cc2)[C@@H](C)CN([C@@H](C)CO)C(=O)c2cc(NC(=O)c3ccncc3)ccc2O1`, the cytotoxicity call was “active”.
Turning to `COc1ccc(NC(=O)N(C)C[C@@H]2OCCCC[C@H](C)Oc3ccc(NS(=O)(=O)c4ccc(OC)cc4)cc3C(=O)N([C@H](C)CO)C[C@@H]2C)cc1`, the cytotoxicity call is “inactive”.
Regarding `CCS(=O)(=O)Nc1ccc2c(c1)C(=O)N(C)[C@@H]1CC[C@H](CC(=O)N[C@H]3CCN(Cc4ccccc4)C3)O[C@@H]1CO2`, the cytotoxicity call was “inactive”.
Regarding `Nc1c2ccccc2nc2ccccc12`, the cytotoxicity call was “active”.
As for `C[C@H]1CN([C@@H](C)CO)C(=O)Cc2cc(NC(=O)C3CC3)ccc2O[C@H]1CN(C)S(=O)(=O)c1ccc(Cl)cc1`, the cytotoxicity call is “active”.
